# High-throughput results from PubChem BioAssay.
# Pf growth 48h – inhibits P. falciparum growth in the first generation, 48 h. P. falciparum luciferase growth in erythrocytes, 48 h. Potency, µM (top dose mostly 28.7 µM), without a hit: at the top dose activity change, negative = inhibition, actives largely listed as inhibitors. hit rate 5.9% among 310,000; note: potency is the fitted concentration of half-maximal effect; % is set by controls: 0 for no effect and ±100 for the full control effect
#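 Erythrocytes infected with P. falciparum carrying an integrated firefly luciferase reporter (2% hematocrit, 0.1% parasitemia final) were exposed to compounds in RPMI 1640 with 0.5% Albumax at 37 C, 5% CO2. Growth inhibition was scored as reduced luminescence.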
# LmPK inh – inhibitors of Leishmania mexicana pyruvate kinase. hit rate 0.37% among 290,000. Q27686. Potency, µM (top dose mostly 57.5 µM), without a hit: top-dose activity change, negative = inhibition, usual class: inhibitors. AID 1721. purified LmPK, Kinase-Glo ATP luminescence, 1 h; note: potency is the fitted concentration of half-maximal effect; % is set by controls: 0 for no effect and ±100 for the full control effect
# Target sequence (Q27686 whole entry, looked up): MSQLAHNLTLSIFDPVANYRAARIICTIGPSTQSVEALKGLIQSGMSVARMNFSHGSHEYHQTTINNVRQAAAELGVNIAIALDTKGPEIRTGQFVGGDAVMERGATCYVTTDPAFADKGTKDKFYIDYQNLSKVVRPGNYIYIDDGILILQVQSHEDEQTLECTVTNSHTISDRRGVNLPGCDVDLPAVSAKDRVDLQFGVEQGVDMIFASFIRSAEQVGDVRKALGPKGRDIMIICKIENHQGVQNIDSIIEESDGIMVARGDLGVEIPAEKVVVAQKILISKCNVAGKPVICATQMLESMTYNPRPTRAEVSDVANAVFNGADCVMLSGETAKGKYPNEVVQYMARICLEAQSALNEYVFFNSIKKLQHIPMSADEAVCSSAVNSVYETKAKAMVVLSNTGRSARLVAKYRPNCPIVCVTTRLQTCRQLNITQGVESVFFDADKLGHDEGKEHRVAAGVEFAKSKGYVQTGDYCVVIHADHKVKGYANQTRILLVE
#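 Kinase-Glo luminescence read after 1 h RT reaction of 0.1 nM LmPK with 0.5 mM PEP and 0.1 mM ADP. Activity scaled between uninhibited and enzyme-free controls.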
# Pf growth 96h – P. falciparum growth inhibition at 96 hours; hit rate 6.9% among 320,000; AID 504834; P. falciparum luciferase reporter growth, 96 h; Potency, µM (series often up to 28.7 µM), for inactives: at the highest dose activity change, negative = inhibition, actives largely listed as inhibitors; note: potency is the fitted concentration of half-maximal effect; % is set by controls: 0 for no effect and ±100 for the full control effect
#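 Cell-based qHTS: luciferase-tagged P. falciparum in erythrocytes (2% hematocrit, 0.05% parasitemia final) incubated with compounds for 96 hours, 37 C, 5% CO2; luciferase detection reagent then added and luminescence measured.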
# Cycloheximide cs – affects cycloheximide protein synthesis inhibition readout, counter-screen; max response, %; hit rate 12% among 300,000; AID 2314; cell reporter, cycloheximide protein synthesis inhibition counterscreen; in the data active = max response mostly above about 13%, no sharp cut-off; inactive = mostly below about 14%; note: read at 38.3 µM for the half of the compounds with a filed dose; 0% is about no effect
# Shiga inhibitor – blocks Shiga toxin action in Vero cells | Vero cells, Shiga toxin protein synthesis inhibition reporter | inhibition, % at 38.7 µM | hit rate 9.2% among 290,000 | AID 2315; in the data active = inhibition mostly above about 28%, no sharp cut-off; inactive = mostly below about 43%; note: 0% is about no effect
# An asterisk follows results filed as active; ? = inconclusive; . = no result shown; + = active, no number; [ ] = dose if it differs, or a comment. Hits are enriched below; roughly 22% of the tested compounds scored in any of these assays. Unless noted, calls come from the whole dose curve; as a rule, active = well fitted inhibition curve with a large enough effect; inconclusive = small, poorly fitted or top-dose-only effect, or another doubt; inactive = no such curve, though single readings can be large or run the other way.
SMILES,Pf growth 48h,LmPK inh,Pf growth 96h,Cycloheximide cs,Shiga inhibitor
Cc1cccc(C)c1OCCn1nnc2ccccc21,193%,1%,?,5,-11
COC(=O)Cc1c(C)nc2nc(NCc3cccc([N+](=O)[O-])c3)[nH]n2c1=O,.,-3%,14%,5,10
CCc1cc(=O)oc2c3c(cc(OCC(=O)NCCN4CCOCC4)c12)OC(C)(C)CC3,?,0%,9.3µM*,-3,-2
COc1ccc(-n2ncc3c(NCCCn4ccnc4)ncnc32)cc1,-9%,2%,?,-4,-4
Oc1ccc(Nc2ncnc3ccccc23)cc1,4%,-5%,137%,10,19
COc1cccc(C(=O)CN2C(=O)C(C)(C)Oc3ccc(C(=O)N4CCCCCC4)cc32)c1,?,1%,.,31*,6
CC1CCCCC12NC(=O)N(CC(=O)Nc1ccc(N3CCOCC3)cc1)C2=O (stereo not drawn),12%,0%,40%,1,-16
Cc1cc([N+](=O)[O-])nn1CC(=O)N/N=C/c1ccccc1O,?,-1%,?,24*,57*
CC1CCc2nc(NC(=O)c3ccc(N4C(=O)CCC4=O)cc3)sc2C1 (stereo not drawn),?,1%,9%,13*,35*
CC1=CC(C)C2(COC(=O)Nc3ccccc3)COC(C)C1C2C (stereo not drawn),?,3%,?,13*,36
O=[N+]([O-])CC(=Nc1ccc(Cl)cc1)N/N=C\c1oc(O)c2ccccc12,.,-5%,44%,21*,48
CC(NC(=O)c1ccc2ccccc2n1)c1ccc(Br)cc1 (stereo not drawn),2%,0%,?,8,-3
Cn1c(S(=O)(=O)c2ccc([N+](=O)[O-])cc2)nc(Br)c1Br,?,0%,9.3µM*,3,7
CN(C)C(=O)c1cc(-c2ccccc2)no1,49%,-11%,50%,22*,53*
Nc1nc(Cl)cc(Oc2ccc([N+](=O)[O-])cc2)n1,6%,-6%,10%,-2,-8
CCc1nc2ccccc2n1CCc1ccccc1,?,-1%,54%,-2,-2
COc1ccc(CNC(=O)c2ccc(CNc3c(NC4CCCCC4)c(=O)c3=O)cc2)cc1,14%,0%,?,46*,36
O=C(CSc1ccc(-c2ccccc2)nn1)Nc1ccc2c(c1)OCCO2,79%,-1%,98%,79*,74*
Cc1ccn2cc(-c3cccc(NC(=O)CCC(=O)O)c3)nc2c1,91%,-18%,64%,0,5
O=C(Nc1ncc([N+](=O)[O-])s1)c1ccco1,163%,?,107%,37*,68*
CC(C)(C)C(=O)NCCCC(=O)O,?,.,-11%,.,.
Cc1ccccc1Cn1c2ccccc2c2cnn(CC(=O)N3CCN(c4ccccc4)CC3)c(=O)c21,.,14%,?,-4,-19
CC1CCc2c(C(=O)Nc3ccc(OC(F)(F)F)cc3)csc2C1 (stereo not drawn),-66%,1%,1%,10,5
Cc1nn(C)c(C)c1CN(C)S(=O)(=O)c1ccc2ccccc2c1,13µM*,-2%,?,-4,-5
Nc1sc2c(c1C(=O)c1ccccc1)CCCC2,18%,0%,3%,-2,7
SMILES,Pf growth 48h,LmPK inh,Pf growth 96h,Cycloheximide cs,Shiga inhibitor
CCOc1ccc(OCC)c(-c2c(=O)n(OCc3ccccc3C(=O)OC)c3ccccc3[n+]2[O-])c1,?,-4%,?,-1,-22
CC(=O)Nc1ccccc1C(=O)OCC(=O)c1ccc2ccccc2c1,35%,4%,-3%,28*,76*
COC(=O)c1ccc(N2OC3(C)C=CC2CC3)cc1 (stereo not drawn),122%,4%,60%,56*,+
CCc1nc(SCC(=O)Nc2nnc(CC(C)C)s2)n[nH]1,0%,-5%,26%,-2,-3
CCC1(c2ccc(F)cc2)NC(=O)N(CC(=O)Nc2cccnc2Cl)C1=O (stereo not drawn),-21%,.,4%,.,.
Cc1cc(OC(C)C(=O)NCC(O)c2ccccc2)c2c(C)cc(=O)oc2c1 (stereo not drawn),?,9%,?,-2,20
CCOc1ccc(S(=O)(=O)NCc2ccccn2)cc1NC(=O)c1ccccc1F,-16%,-1%,13%,-1,8
CSc1nnc(-c2sc3cc(Cl)ccc3c2Cl)n1C,20%,-13%,.,0,-7
Cc1cc2nc(C3CCCN(C(=O)NCc4ccccc4)C3)[nH]c2cc1C (stereo not drawn),50%,-2%,38%,35*,47
CCn1ncc(-c2cc(C(=O)O)no2)c1C,4%,1%,0%,-4,-25
CCOc1ccc(CCNC(=O)c2ccc3c(c2)NC(=O)C2CCCN32)cc1OCC (stereo not drawn),5.2µM*,-2%,9.3µM*,0,-4
O=C(Nc1ccccc1F)c1cccc(C(=O)Nc2ccccc2F)c1,121%,-6%,?,14,19
Cc1ccc(C(=O)N/N=C/c2cc(Br)ccc2O)cn1,?,13%,7%,16*,.
O=C(c1ccc(-c2nc3ccccc3s2)o1)N1CCN(c2ccccc2O)CC1,?,-8%,5.2µM*,37*,45
CCCN1CCN(CCNC(=O)Nc2ccccc2Cl)CC1,23%,-4%,?,8,3
C/C=C/C=N/Nc1nc(C)cc(=O)[nH]1,6%,1%,?,-1,24
O=S1(=O)Nc2c(ccc3cccnc23)-c2ccccc21,2.6µM*,-1%,-1%[5.75 µM],8,29
CCOC(=O)Cc1csc(NC(=O)/C=C/c2ccc(Cl)cc2)n1,52%,1%,?,23*,59*
CCc1ccc(CN(C)C(=O)CCc2nnc(COc3ccccc3)o2)cc1,-14%,2%,?,30*,81*
CCOC(=O)c1ccc(NC(=O)COc2coc(CN3CCc4ccccc43)cc2=O)cc1,?,.,11%,.,.
OCc1cc(Br)ccc1OCc1nc2ccccc2s1,58%,0%,86%,45*,82*
COc1cc(/C=N\NC(=O)c2ccccc2F)ccc1Oc1ccc([N+](=O)[O-])cn1,-24%,2%,6%,16*,36
COC(=O)c1nn(Cc2ccccc2)c(=O)c2ccccc12,-3%,-1%,4%,7,-13
Cc1cc(C(=O)Nc2ccc(Cl)cc2)c2ccccc2n1,7%,3%,-18%,-1,1
CC1(C)CC[C@]2(C(=O)O)[C@H](O)C[C@]3(C)C(=CCC4[C@@]5(C)C[C@H](O)[C@H](O)[C@@](C)(CO)C5CC[C@]43C)[C@@H]2C1 (stereo partly drawn),-27%,.,-5%,.,.
SMILES,Pf growth 48h,LmPK inh,Pf growth 96h,Cycloheximide cs,Shiga inhibitor
CCOc1ccccc1/C=N/NC(=O)c1cc(C(C)C)[nH]n1,-1%,0%,4%,36*,65*
COc1ccc(/C=C2\SC(=S)N(C(C)C(=O)NC3C=CS(=O)(=O)C3)C2=O)cc1 (stereo not drawn),33%,3%,27%,23*,31*
Cn1c(O)c(C(=NCCc2c[nH]c3ccccc23)c2ccccc2)c(=O)n(C)c1=O,9.3µM*,2%,?,-2,-8
Cc1nn(-c2ccccc2)cc1/C=N/O,.,5%,52%,-2,28
CCn1c(SCC(=O)c2[nH]c(C)c(C(C)=O)c2C)nnc1-c1ccccc1,-14%,-1%,?,1,-17
COc1ccc(NC(=O)/C=C/c2ccccc2)cn1,72%,-7%,51%,35*,86*
